# Mcl1 Noxa PPI: disrupts binding of human Mcl-1 to Noxa peptide; Q07820; TR-FRET Mcl-1/Noxa peptide binding, 2 h; inhibition, % at 21.7 µM; hit rate 1.5% among 220,000;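 active = compounds that cut the protein-peptide binding signal by more than 50% relative to plate controls in a single-dose test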;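 note: His-tagged Mcl-1 with rhodamine Noxa BH3 peptide and terbium anti-His antibody; 0% = Mcl-1 plus Noxa peptide wells and 100% = peptide-only wells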
# MCL1-BIM inh: disrupts human MCL1 binding to BIM-BH3 peptide; GST-MCL1 / FITC-Bim-BH3 fluorescence polarization; inhibition, % at 10.9 µM; hit rate 0.68% among 320,000;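 active = inhibition above the mean inhibition of all tested compounds plus 3 SD, set per campaign, cut at about 40% in these data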;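 note: 0% = DMSO wells and 100% = unlabeled Bim-BH3 peptide control; higher means more loss of mP so more displacement of Bim peptide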
# Mcl1-Bid inh: disrupts binding of human Mcl-1 to Bid peptide | TR-FRET Mcl-1/Bid-Dy647 peptide binding, 1536-well | inhibition, % at 21.7 µM | hit rate 0.97% among 220,000;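 active = compounds that cut the binding signal by more than half at the single screening dose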;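 note: His-tagged Mcl-1 with europium anti-His antibody binding Bid BH3 peptide; 0% = Mcl-1 plus peptide wells and 100% = peptide-only wells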
# Mcl-1 Bim block: human Bim-Mcl-1 interaction inhibition. Q07820. Bead-based flow cytometry, Bim peptide-Mcl-1 binding. inhibition, % at 10 µM. hit rate 0.1% among 190,000. AID 1009; in the data active = inhibition above about 40%;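 note: 0% = no compound tracer wells and 100% = peptide blocker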
# BCLXL inh confirm: counter-screen for MCL1 inhibitors: confirmation of human Bcl-xL inhibitors. shares compounds with MCL1-BIM inh. GST-Bcl-xL / FITC-Bim BH3 peptide FP binding. inhibition, % at 10.9 µM. hit rate 54% among 1,700;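 active = inhibition above a cutoff equal to the mean inhibition of all tested compounds plus 3 SD, cut at about 30% in these data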;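 note: 0% = DMSO wells and 100% = unlabeled Bim BH3 control peptide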
# Target sequence (Q07817 whole entry, looked up): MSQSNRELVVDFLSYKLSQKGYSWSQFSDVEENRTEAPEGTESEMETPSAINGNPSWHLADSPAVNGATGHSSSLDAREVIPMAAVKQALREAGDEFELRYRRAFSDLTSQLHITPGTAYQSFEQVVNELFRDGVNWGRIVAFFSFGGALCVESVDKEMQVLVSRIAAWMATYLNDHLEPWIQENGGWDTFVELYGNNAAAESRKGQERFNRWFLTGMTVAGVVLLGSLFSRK
# MCL1 BIM confirm: MCL1-BIM-BH3 interaction inhibition, confirmation | inhibition, % at 10.9 µM | AID 2168 | shares compounds with MCL1-BIM inh | hit rate 61% among 1,700 | GST-MCL1 / FITC-Bim-BH3 fluorescence polarization;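 active = inhibition above the average of all tested compounds plus 3 SD, cut at about 40% in these data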;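 note: 0% = DMSO wells and 100% = unlabeled Bim-BH3 control peptide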
# An asterisk follows results filed as active; . = not tested or not shown; + = active, no number. A selection: hits, their analogues and other compounds. The true share with any hit is near 2%.
SMILES,Mcl1 Noxa PPI,MCL1-BIM inh,Mcl1-Bid inh,Mcl-1 Bim block,BCLXL inh confirm,MCL1 BIM confirm
Cc1ccccc1NC(C)C(=O)N/N=C/c1c[nH]c2ccccc12 (stereo unspecified),9,-2,-32,-1,.,.
Brc1ccc(-c2cn3nc4c(nc3n2)CCCC4)cc1,11,79*,6,-1,45*,44*
CC1(C)Cc2c(C#N)c(N)sc(=S)c2CS1,41,71*,-16,2,71*,88*
CC(=O)Nc1ccc(Nc2ccc3c4c(cc(=O)n3C)-c3ccccc3C(=O)c24)cc1,56*,57*,1,8,61*,70*
COc1cccc(C(=O)Nc2sc3c(c2C#N)CCN(C(C)=O)C3)c1,3,5,-23,-11,.,.
CCS(=O)(=O)NCc1ccc2[nH]c3c(c2c1)CCCC3,3,73*,-40,-3,49*,70*
O=C(NNC(=O)c1cccc2ccccc12)c1ccc2c(c1)OCO2,-8,5,-10,.,.,.
Cc1ccc(N=Nc2c(O)n(CN3CCOCC3)c3ccccc23)cc1,-3,78*,-28,-2,-22,-36
C/C(N)=C(/C#N)C(=O)CSc1nnc(NC(C)C)s1,48,51*,-45,0,26,78*
Cn1nnnc1Sc1ncnc2scc(-c3ccc([N+](=O)[O-])cc3)c12,.,3,.,.,.,.
CN(C)c1ccc(N2C(=O)CSC2=S)cc1,1,46*,-7,1,14,13
COc1ccc2nc3cccc(OC)c3nc2c1,22,33,-35,2,.,.
O=C(Nc1nnc(C2CC2)s1)c1ccc(Cl)nc1,.,178*,.,.,-1,0
Cc1ccc2c(c1)CCCN2CC(=O)N(C)c1c(N)n(Cc2ccccc2)c(=O)[nH]c1=O,.,141*,.,.,132*,147*
O=C(CN1CCCCC1)Nc1nnc(-c2ccccc2)s1,9,10,-28,-2,.,.
O=c1ccc(-c2ccccc2)nn1Cc1ccc(F)cc1Cl,.,7,.,.,.,.
N#Cc1ccc(S(=O)(=O)NC2CC2)cc1,.,2,.,.,.,.
Cc1nc2ccc(NC(=O)c3ccc(Cl)c([N+](=O)[O-])c3)cc2s1,15,4,18,-4,.,.
CCCc1cc(C(=O)N/N=C/c2cccn2C)cs1,.,10,.,.,.,.
Cc1ccc(NC(=O)CC2SC3=NCCCN3C2=O)c(C)c1 (stereo unspecified),.,112*,-12,-4,51*,56*
CCCCC1=CC2=C(c3ccco3)C(=O)C(C)(OC(=O)c3ccc(OC)cc3)C(=O)C2=CN1CCN1CCOCC1 (stereo unspecified),36,93*,-102,.,14,16
O=C(O)c1ccc(-n2cccc2/C=N\NC(=O)c2cc3cc(Br)ccc3o2)cc1,92*,62*,-36,.,24,57*
NC(=O)C[n+]1cccc2ccccc21,47,+,-26,2,101*,124*
COc1ccc(N2CCCC2)c(NC(=O)c2ccc([N+](=O)[O-])o2)c1,.,75*,.,.,14,4
O=C1/C(=C/c2cccc(F)c2)Oc2cc(O)ccc21,.,66*,.,.,83*,98*
SMILES,Mcl1 Noxa PPI,MCL1-BIM inh,Mcl1-Bid inh,Mcl-1 Bim block,BCLXL inh confirm,MCL1 BIM confirm
COc1ccc(C(=O)/C=C/c2ccsc2)cc1CSCC(=O)O,.,18,.,.,.,.
Cn1c(CNc2ccc(O)cc2)nc2ccccc21,.,66*,.,.,81*,82*
O=C(Nc1ccccc1)c1ccc2nc(-c3ccco3)c(-c3ccco3)nc2c1,101*,40*,32,13,30,47*
O=C(CNCc1cccc2ccccc12)Nc1ccccc1[N+](=O)[O-],8,8,-6,1,.,.
Cc1ccccc1NC(=O)c1cc[n+]([O-])cc1,.,-3,.,.,.,.
O=C(O)c1ccc(Cl)c2c1C1C=CCC1C(c1ccccn1)N2 (stereo unspecified),89*,115*,56*,5,58*,82*
CC1CCCC(NC(=O)CSc2nnc(C(F)(F)F)n2C)C1C (stereo unspecified),.,-3,.,.,.,.
N#C/C(=C\c1ccc(O)c(O)c1)C(=O)Nc1cccc2ncccc12,.,71*,.,.,33*,69*
NS(=O)(=O)c1ccc(-c2ccc(/C=C3\NC(=S)NC3=O)o2)cc1,.,-106,.,.,.,.
O=C(O)c1ccc2c3c(ncnc13)-c1ccccc1C2=O,22,74*,13,-4,121*,142*

# Source: PubChem BioAssay (several laboratories)
